# Measured values: PubChem BioAssay (Tox21)
# Inconclusive results are not listed. The source made the active and inactive calls. Calls come from the whole dose curve.
# Test system: not listed separately
# Experiment: qHTS assay to identify small molecule agonists of the AP-1 signaling pathway - cell viability counter screen (AID 1159525); note: nearly all actives have a fitted effect of over 55% in size
# Settings: ME-180 AP-1-bla cells viability, ATP luminescence, 5 h; series mostly up to 76.8 µM; viability change, negative = cytotoxic: at the top concentration
# Procedure, shortened: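 AP-1-bla ME-180 cells in Opti-MEM with 0.5% dialyzed FBS, compound exposure 5 h at 37 C in 15-point titration. Viability read in the same wells as ATP content by CellTiter-Glo luminescence, normalised to tetra-n-octylammonium bromide and DMSO controls.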
row,Structure (SMILES),"viability change, negative = cytotoxic"
1,CS(=O)(=O)O,2.15% (inactive)
2,CCOC(C)(C)C,-2.03% (inactive)
3,O=Cc1cccc([N+](=O)[O-])c1,0.102% (inactive)
4,N=C(N)c1ccc(OCCCOc2ccc(C(=N)N)cc2)cc1,-1.35% [at 35.3 µM] (inactive)
5,NC(=O)COCCN1CCN(C(c2ccccc2)c2ccc(Cl)cc2)CC1 (stereo not given),-1.13% [at 35.3 µM] (inactive)
6,C/C=C(\C)C#N,-10.1% (inactive)
7,CCCCCCOC(=O)CCCCC(=O)OCCCCCC,1.78% (inactive)
8,C[C@@H]1CCN(C(=O)[C@H](CCCN=C(N)N)NS(=O)(=O)c2cccc3c2NC[C@H](C)C3)[C@@H](C(=O)O)C1,-12.2% [at 35.3 µM] (inactive)
9,CCc1nccnc1CC,-1.96% [at 15.8 µM] (inactive)
10,COC(C)(C)CCCC(C)CC=O (stereo not given),-2.22% (inactive)
11,CCCc1cc(C(N)=S)ccn1,2% [at 35.3 µM] (inactive)
12,O=C(O)CCCl,0.988% (inactive)
13,O=C(O)c1ccccc1OP(=O)(O)O,2.19% [at 35.3 µM] (inactive)
14,Cn1cc(S(C)=O)c(=O)c2ccc(F)cc21 (stereo not given),3.5% [at 35.3 µM] (inactive)
15,O=c1[nH]c(=O)n([C@H]2C[C@H](O)[C@@H](CO)O2)cc1I,13.2% [at 35.3 µM] (inactive)
16,CC(=O)Nc1ccc(S(N)(=O)=O)cc1,-5.03% (inactive)
17,C=C(C)C(=O)OCCCCCCCC(C)C,2.54% (inactive)
18,CC(C)(CC(=O)O)C(=O)O,-14% (inactive)

row,Structure (SMILES),"viability change, negative = cytotoxic"
1,CO[C@]12C[C@@H](COC(=O)c3cncc(Br)c3)CN(C)[C@@H]1Cc1cn(C)c3cccc2c13,-7.25% [at 35.3 µM] (inactive)
2,CC(=O)CC(C)C,-0.602% (inactive)
3,O=[N+]([O-])c1ccc(F)cc1F,-3.95% (inactive)
4,Nc1c[n+](N2CCOCC2)no1,4.93% [at 35.3 µM] (inactive)
5,CC/C=C\CCOC(C)=O,-9.96% (inactive)
6,COC(=O)NN,-2.44% (inactive)
7,C1CN(CCOCCN2CCOCC2)CCO1,2.53% (inactive)
8,C[C@H]1C[C@@H](O)CC(C)(C)C1,5.83% (inactive)
9,C=CCCCCCCCCC=O,2.4% (inactive)
10,CCCCCCCCCCCCN(CCCCCCCCCCCC)CCCCCCCCCCCC,-4.49% (inactive)
11,ClC(Cl)(Br)Br,-18.2% (inactive)
12,N=C(N)c1ccc2cc(OC(=O)c3ccc(N=C(N)N)cc3)ccc2c1,2.33% [at 35.3 µM] (inactive)
13,CCCCCCCCCCCCCCCCC,2.39% (inactive)
14,CCOC(=O)c1c(C)n(C)c2ccc(O)cc12,7.98% [at 35.3 µM] (inactive)
15,Cc1cc2c(cc1S(N)(=O)=O)S(=O)(=O)CCC2,-3.85% [at 35.3 µM] (inactive)
16,CCCCCCCCCCCC,22.6% (inactive)
17,CC(C)NC(=O)NC(C)C,-6.63% (inactive)

# Test system: not listed separately
# Experiment: qHTS assay to identify small molecule agonists of the AP-1 signaling pathway (AID 1159526); note: % is set by controls: 0 for no effect and ±100 for the full control effect
# Settings: ME-180 (cervical carcinoma) AP-1-bla reporter, beta-lactamase FRET ratio, 5 h; series mostly up to 35.3 µM; activation: at the top concentration
row,Structure (SMILES),activation
1,CS(=O)(=O)O,-6.41% [at 76.8 µM] (inactive)
2,CCOC(C)(C)C,-0.928% [at 76.8 µM] (inactive)
3,O=Cc1cccc([N+](=O)[O-])c1,10.1% [at 76.8 µM] (inactive)
4,N=C(N)c1ccc(OCCCOc2ccc(C(=N)N)cc2)cc1,4.07% (inactive)
5,NC(=O)COCCN1CCN(C(c2ccccc2)c2ccc(Cl)cc2)CC1 (stereo not given),1.07% (inactive)
6,C/C=C(\C)C#N,0.24% [at 76.8 µM] (inactive)
7,CCCCCCOC(=O)CCCCC(=O)OCCCCCC,3.5% [at 76.8 µM] (inactive)
8,C[C@@H]1CCN(C(=O)[C@H](CCCN=C(N)N)NS(=O)(=O)c2cccc3c2NC[C@H](C)C3)[C@@H](C(=O)O)C1,-0.0486% (inactive)
9,CCc1nccnc1CC,-0.107% [at 15.8 µM] (inactive)
10,COC(C)(C)CCCC(C)CC=O (stereo not given),-3.31% [at 76.8 µM] (inactive)
11,CCCc1cc(C(N)=S)ccn1,-3.73% (inactive)
12,O=C(O)CCCl,-1.29% [at 76.8 µM] (inactive)
13,O=C(O)c1ccccc1OP(=O)(O)O,-1.15% (inactive)
14,Cn1cc(S(C)=O)c(=O)c2ccc(F)cc21 (stereo not given),-5.92% (inactive)
15,O=c1[nH]c(=O)n([C@H]2C[C@H](O)[C@@H](CO)O2)cc1I,12.2% (inactive)
16,CC(=O)Nc1ccc(S(N)(=O)=O)cc1,1.94% [at 76.8 µM] (inactive)
17,C=C(C)C(=O)OCCCCCCCC(C)C,-2.78% [at 76.8 µM] (inactive)
18,CC(C)(CC(=O)O)C(=O)O,-3.12% [at 76.8 µM] (inactive)

row,Structure (SMILES),activation
1,CO[C@]12C[C@@H](COC(=O)c3cncc(Br)c3)CN(C)[C@@H]1Cc1cn(C)c3cccc2c13,8.11% (inactive)
2,CC(=O)CC(C)C,4.57% [at 76.8 µM] (inactive)
3,O=[N+]([O-])c1ccc(F)cc1F,-0.357% [at 76.8 µM] (inactive)
4,Nc1c[n+](N2CCOCC2)no1,-11.9% (inactive)
5,CC/C=C\CCOC(C)=O,-7.45% [at 76.8 µM] (inactive)
6,COC(=O)NN,-0.298% [at 76.8 µM] (inactive)
7,C1CN(CCOCCN2CCOCC2)CCO1,-3.68% [at 76.8 µM] (inactive)
8,C[C@H]1C[C@@H](O)CC(C)(C)C1,-4.18% [at 76.8 µM] (inactive)
9,C=CCCCCCCCCC=O,-8.68% [at 76.8 µM] (inactive)
10,CCCCCCCCCCCCN(CCCCCCCCCCCC)CCCCCCCCCCCC,-1.78% [at 76.8 µM] (inactive)
11,ClC(Cl)(Br)Br,-0.574% [at 76.8 µM] (inactive)
12,N=C(N)c1ccc2cc(OC(=O)c3ccc(N=C(N)N)cc3)ccc2c1,-0.215% (inactive)
13,CCCCCCCCCCCCCCCCC,-3.36% [at 76.8 µM] (inactive)
14,CCOC(=O)c1c(C)n(C)c2ccc(O)cc12,-10.4% (inactive)
15,Cc1cc2c(cc1S(N)(=O)=O)S(=O)(=O)CCC2,-6.74% (inactive)
16,CCCCCCCCCCCC,10.2% [at 76.8 µM] (inactive)
17,CC(C)NC(=O)NC(C)C,10.1% [at 76.8 µM] (inactive)

# Molecular target: Retinoic acid receptor RXR-alpha (Homo sapiens) (UniProt P19793)
# Experiment: qHTS assay to identify small molecule agonists of the RXR signaling pathway (AID 1159527); note: % is set by controls: 0 for no effect and ±100 for the full control effect; nearly all actives have a fitted effect of over 35% in size
# Settings: HEK293T RXRa-UAS-bla, beta-lactamase ratio, 16 h; series mostly up to 35.3 µM; activation: at the top concentration
# Procedure, shortened: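 Beta-lactamase reporter assay, agonist format. Engineered HEK 293T line, charcoal-stripped FBS at 2%, overnight (16 hr) exposure, fluorescence at 460 and 530 nm after 405 nm excitation.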
# Retinoic acid receptor RXR-alpha (Homo sapiens), sequence (P19793 whole entry, looked up): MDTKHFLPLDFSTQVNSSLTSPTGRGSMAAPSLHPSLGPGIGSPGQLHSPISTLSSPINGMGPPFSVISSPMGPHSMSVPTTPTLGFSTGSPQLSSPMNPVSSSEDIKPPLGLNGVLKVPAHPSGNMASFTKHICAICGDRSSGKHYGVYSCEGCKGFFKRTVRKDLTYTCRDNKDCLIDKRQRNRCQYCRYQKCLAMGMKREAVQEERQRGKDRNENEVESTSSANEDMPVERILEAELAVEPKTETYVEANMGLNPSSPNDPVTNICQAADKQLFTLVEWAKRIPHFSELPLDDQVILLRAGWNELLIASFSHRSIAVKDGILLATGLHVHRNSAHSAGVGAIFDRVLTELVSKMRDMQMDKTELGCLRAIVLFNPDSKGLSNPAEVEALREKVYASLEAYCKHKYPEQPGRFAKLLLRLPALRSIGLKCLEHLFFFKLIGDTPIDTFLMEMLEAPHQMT
row,Structure (SMILES),activation
1,CS(=O)(=O)O,3.49% [at 76.8 µM] (inactive)
2,CCOC(C)(C)C,-0.268% [at 76.8 µM] (inactive)
3,O=Cc1cccc([N+](=O)[O-])c1,-17.2% [at 76.8 µM] (inactive)
4,N=C(N)c1ccc(OCCCOc2ccc(C(=N)N)cc2)cc1,4.76% (inactive)
5,NC(=O)COCCN1CCN(C(c2ccccc2)c2ccc(Cl)cc2)CC1 (stereo not given),1.08% (inactive)
6,C/C=C(\C)C#N,20.9% [at 76.8 µM] (inactive)
7,CCCCCCOC(=O)CCCCC(=O)OCCCCCC,0.564% [at 76.8 µM] (inactive)
8,C[C@@H]1CCN(C(=O)[C@H](CCCN=C(N)N)NS(=O)(=O)c2cccc3c2NC[C@H](C)C3)[C@@H](C(=O)O)C1,6.68% (inactive)
9,CCc1nccnc1CC,9.17% [at 15.8 µM] (inactive)
10,COC(C)(C)CCCC(C)CC=O (stereo not given),5.06% [at 76.8 µM] (inactive)
11,CCCc1cc(C(N)=S)ccn1,1.65% (inactive)
12,O=C(O)CCCl,10.9% [at 76.8 µM] (inactive)
13,O=C(O)c1ccccc1OP(=O)(O)O,1.49% (inactive)
14,Cn1cc(S(C)=O)c(=O)c2ccc(F)cc21 (stereo not given),1.21% (inactive)
15,O=c1[nH]c(=O)n([C@H]2C[C@H](O)[C@@H](CO)O2)cc1I,13.3% (inactive)
16,CC(=O)Nc1ccc(S(N)(=O)=O)cc1,15.4% [at 76.8 µM] (inactive)
17,C=C(C)C(=O)OCCCCCCCC(C)C,8.05% [at 76.8 µM] (inactive)
18,CC(C)(CC(=O)O)C(=O)O,10.8% [at 76.8 µM] (inactive)

row,Structure (SMILES),activation
1,CO[C@]12C[C@@H](COC(=O)c3cncc(Br)c3)CN(C)[C@@H]1Cc1cn(C)c3cccc2c13,-6% (inactive)
2,CC(=O)CC(C)C,10.7% [at 76.8 µM] (inactive)
3,O=[N+]([O-])c1ccc(F)cc1F,-9.25% [at 76.8 µM] (inactive)
4,Nc1c[n+](N2CCOCC2)no1,5.54% (inactive)
5,CC/C=C\CCOC(C)=O,6.83% [at 76.8 µM] (inactive)
6,COC(=O)NN,3.37% [at 76.8 µM] (inactive)
7,C1CN(CCOCCN2CCOCC2)CCO1,-18.8% [at 76.8 µM] (inactive)
8,C[C@H]1C[C@@H](O)CC(C)(C)C1,-0.327% [at 76.8 µM] (inactive)
9,C=CCCCCCCCCC=O,-3.42% [at 76.8 µM] (inactive)
10,CCCCCCCCCCCCN(CCCCCCCCCCCC)CCCCCCCCCCCC,10.3% [at 76.8 µM] (inactive)
11,ClC(Cl)(Br)Br,3.48% [at 76.8 µM] (inactive)
12,N=C(N)c1ccc2cc(OC(=O)c3ccc(N=C(N)N)cc3)ccc2c1,3.55% (inactive)
13,CCCCCCCCCCCCCCCCC,1.16% [at 76.8 µM] (inactive)
14,CCOC(=O)c1c(C)n(C)c2ccc(O)cc12,-0.851% (inactive)
15,Cc1cc2c(cc1S(N)(=O)=O)S(=O)(=O)CCC2,7.23% (inactive)
16,CCCCCCCCCCCC,-2.48% [at 76.8 µM] (inactive)
17,CC(C)NC(=O)NC(C)C,1.25% [at 76.8 µM] (inactive)
